HSF1 activator: HSF-1 activators, primary screen, NIH3T3-HGL cells, MG132 stress, luminescence, single point. NIH3T3-HGL HSF-1 luciferase reporter, 8 h; 100% = twice DMSO control signal. activation, % at 9 µM. 1.7% of 300,000 active;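 active means mean replicate activation of at least 50% with a set share of replicates each reaching 50%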;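 further: 0% = median of the neutral control wells and 100% = twice that signal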
HSF1 inhib: HSF1 inhibitors in luciferase reporter cells, primary screen, cell-based, NIH3T3, luminescence | activity change, negative = inhibition, % at 7.5 µM (by protocol) | NIH3T3-HGL HSE-luciferase, MG132-induced, luminescence 8 h; active compounds read low | AID 2098, 2009 | 0.77% of 300,000 active;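 active means more than half of replicate wells show activity change below -50%, luminescence cut by over half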;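 further: luciferase reports HSF-1 transcriptional activity via heat shock element; 0% = median of DMSO wells and -100% = zero luminescence signal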
MITF act: activators of MITF-driven TRPM1 promoter reporter, primary screen, cell-based, SK-MEL-5, luciferase, single point; SK-MEL-5 TRPM1-promoter luciferase, 24 h; % of positive control, neutral wells = 0; activation, % at 12.5 µM; 0.75% of 300,000 active;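 active means mean activation of at least 80% with every replicate also reaching 80%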;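 further: 0% = neutral control wells and 100% = parthenolide positive control wells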
esBAF inh: Bmi1 luciferase reporter increase in mESCs, primary screen, esBAF inhibitor project, mouse ES cells, Bmi1 luciferase knock-in, single point; 2% of 350,000 active; 24 h; 100% = twice the neutral-well signal; reporter increase, % at 12.5 µM; in the data active means activation above about 40%;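 further: 0% = median of the plate's neutral control wells and 100% = double that signal; a rise in the Bmi1 reporter signal indicates esBAF inhibition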
Wnt act: Wnt/beta-catenin pathway activators, primary screen, cell-based, plate reader, single point; Wnt/beta-catenin reporter cell assay, activator; activation, % at 9.35 µM; 1.2% of 300,000 active; in the data active means activation above about 30%, passing the limit was not always enough;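 further: 0% = neutral control wells and 100% = positive control wells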
* hit, by the source's call. The list is not random: actives were taken first. Their share in the collection is about 3.8%.

O=C(Nc1ccncc1)c1cc2ccccc2cc1O was read as HSF1 activator 261.4*, HSF1 inhib 231.8, MITF act 71.2, esBAF inh 52.9* and Wnt act 46.9*.
For O=C(Nc1nccs1)c1ccc(-c2ccc([N+](=O)[O-])cc2)o1 the results were HSF1 activator -20.2, HSF1 inhib -13.2, MITF act 40.3, esBAF inh 68.8* and Wnt act -0.7.
For Cc1ccc2nc(N3C(=O)C(O)=C(C(=O)c4ccco4)C3c3cccs3)sc2c1 (stereo not drawn) the results were HSF1 activator 65.8*, HSF1 inhib 34.9 and MITF act 10.2.
`CO[C@H]1CN(C)C(=O)c2ccc(NC(=O)C3CC3)cc2OC[C@@H](C)N(CC2CCOCC2)C[C@H]1C` gave esBAF inh 1.1.
`CCOc1cc(/C=C\c2[nH]c(=O)[nH]c(=O)c2[N+](=O)[O-])ccc1OC(C)CC` (stereo not drawn) gave HSF1 activator 63.9* and HSF1 inhib 41.0.
For O=C(CCNC(=O)c1ccc(Br)cc1)Nc1nccs1 the results were HSF1 activator 4.3, HSF1 inhib 3.9, MITF act 4.2 and Wnt act 3.4.
`Cc1ccc(Nc2ncc3c(n2)CC(C)CC3=O)c(C)c1` (stereo not drawn) gave HSF1 activator 59.4*, HSF1 inhib 27.5 and Wnt act 52.0*.
`Cc1noc(C)c1NC(=O)Nc1cccc2c1O[C@@H](CN(C)C(=O)Nc1ccccc1)[C@H](C)CN([C@@H](C)CO)C2=O` gave esBAF inh 2.0.
Cn1nc(CC(=O)N2CCN(c3ccccc3)CC2)c2ccccc2c1=O was read as HSF1 activator -0.1, HSF1 inhib -0.5, esBAF inh 15.6 and Wnt act 3.7.
`CCc1c(C(=O)Nc2ccc(C)c(C)c2)[nH]c(C)c1C(C)=O` gave HSF1 activator 13.5, HSF1 inhib 4.2, MITF act 88.5*, esBAF inh 70.8* and Wnt act 11.8.
Screening Cc1noc(C)c1S(=O)(=O)Nc1ccc2c(c1)CC(=O)N([C@H](C)CO)C[C@H](C)[C@@H](CN(C)Cc1ccc(C(F)(F)F)cc1)O2 returned esBAF inh 4.5.
CC(C)C(=O)Nc1ccc2c(c1)C(=O)N(C)[C@H]1CC[C@@H](CC(=O)NCc3ccccc3F)O[C@H]1CO2 was read as esBAF inh -0.4.
For CC(=O)N(C)C[C@H]1Oc2cc(-c3ccccc3F)ccc2S(=O)(=O)N([C@H](C)CO)C[C@@H]1C the results were esBAF inh 9.8.
`N#Cc1cc2c(nc1SCC(=O)N1CCOCC1)CCCCC2` gave HSF1 activator -75.2, HSF1 inhib -67.2*, MITF act -17.9 and esBAF inh -22.0.
For O=C(CCc1c[nH]c2ccccc12)NCCc1ccc(Cl)cc1 the results were HSF1 activator 54.8*, HSF1 inhib 17.5, MITF act 2.2, esBAF inh -4.4 and Wnt act 14.4.
`O=C(Nc1nnc(C2CCCCC2)s1)c1cccs1` gave HSF1 activator 13.2, HSF1 inhib 10.9, esBAF inh 50.8* and Wnt act 58.0*.
CN(C)c1ccc(/C=N/NC(=O)c2ccc3c(c2)OCCO3)cc1 was read as HSF1 activator -57.9, HSF1 inhib -55.3*, MITF act 30.9, esBAF inh 33.2 and Wnt act 9.7.
CCN(CC)C(=O)COc1ccc(C=O)cc1OC was read as HSF1 activator 75.4*, HSF1 inhib 38.4, MITF act 0.3, esBAF inh -3.6 and Wnt act 2.3.
For Cc1cccc(-c2nnc(-c3cccc4ccccc34)o2)c1 the results were MITF act 12.8, esBAF inh 39.0 and Wnt act 50.6*.
Screening COc1ccc(NC(=O)Nc2ccc3c(c2)C(=O)N([C@@H](C)CO)C[C@H](C)[C@H](CN(C)S(=O)(=O)c2cn(C)cn2)O3)cc1 returned esBAF inh 0.5.
CC(C)NC(=O)N(C)C[C@@H]1Oc2ccc(NC(=O)CCCCCC(=O)Nc3ccccc3N)cc2C(=O)N([C@@H](C)CO)C[C@@H]1C was read as esBAF inh -2.8.
For CCCCCCOc1ccc(/C(N)=N/O)cc1 the results were HSF1 activator 34.8, HSF1 inhib 23.4, MITF act 42.3 and esBAF inh 74.5*.

Screening data as filed in PubChem.
